Counter-ions that a name gives are not always drawn.

The subject of the test is Neuro-2a. Nature of the test: neurite formation score, plate-normalized to DMSO control mean 5.04 (score (0-8 scale)); higher = more or longer neurites. The note with it: 0.1 µM. The method, then: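 Neuro-2a mouse neuroblastoma cells in PLL-coated 96-well plates were pre-treated for 1 h in DMEM(+) with each kinase inhibitor at 0.1 µM, then switched to serum-free DMEM(-) with inhibitor to induce neurite outgrowth and fixed about 2-3 h later. Three blinded observers scored neurite formation from 0 (no neurites) to 8 (long neurites on almost all cells).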
In turn, `Oc1ccc2ccccc2c1SSc1c(O)ccc2ccccc12` returned a neurite formation score of 5.42.

Turning to `CC(C)c1cnn2c(NCc3ccccc3)cc(NCCCCCCN)nc12`, the neurite formation score amounted to 4.88.

`O=C1NCCSc2c1sc1ccc(O)cc21` gave a neurite formation score of 4.58.

In the case of `CN1CCC(Nc2nc(Nc3ccc(Oc4ccccc4)cc3)c3c(=O)[nH]cc(Br)c3n2)CC1`, the neurite formation score came out at 4.25.

Molecule `Cc1cc(Nc2cc(CN3CCOCC3)c3nc(C)c(Cc4ccc(Cl)cc4F)n3n2)n[nH]1` yielded a neurite formation score of 5.25.

As to `COc1c(C)c(C(=O)c2ccc(N)c(C(=O)O)c2)n2ccccc12`, the neurite formation score came out at 5.25.

In turn, `CC(C)CCN1c2nc(Nc3cc(F)c(O)c(F)c3)ncc2N(C)C(=O)C1C` (stereo not given) returned a neurite formation score of 3.42.

With `CC(C)(C)c1nc(-c2cccc(NS(=O)(=O)c3c(F)cccc3F)c2F)c(-c2ccnc(N)n2)s1`, the neurite formation score was found to be 5.25.

As to `Nc1ncnc2c1c(-c1cccc(OCc3ccccc3)c1)cn2C1CC(CN2CCC2)C1` (stereo not given), the neurite formation score was found to be 4.71.

For the molecule `O=S(=O)(c1cccc2cnccc12)N1CCCNCC1` [Fasudil (HA-1077) HCl], the neurite formation score was 5.21.

`COc1cc2c(c(OC)c1OC)-c1c(cc3c(c1OC)OCO3)CC(C)C(C)C2` (stereo not given) [Schizandrin B] displayed a neurite formation score of 5.08.

Turning to `CC(C)[C@H](CO)Nc1nc(Nc2ccc(C(=O)O)c(Cl)c2)c2ncn(C(C)C)c2n1` [Purvalanol B], the neurite formation score amounted to 4.92.

Regarding `CNC(=O)c1cc(Oc2ccc(NC(=O)Nc3ccc(Cl)c(C(F)(F)F)c3)c(F)c2)ccn1` [Regorafenib hydrochloride], the neurite formation score was 4.92.

As for `C=CC(=O)Nc1cccc(Nc2nc(Nc3ccc(N4CCN(C(C)=O)CC4)cc3OC)ncc2C(F)(F)F)c1`, the neurite formation score stood at 3.71.

`O=C(Nc1ccc(CN2CCOCC2)cc1)c1ccc(-c2cccc(Cl)c2)o1` yielded a neurite formation score of 5.54.

With `NCC(=O)Nc1ccc(-n2nc(C(F)(F)F)cc2-c2ccc3c(ccc4ccccc43)c2)cc1`, the neurite formation score stood at 5.04.

Molecule `COc1cc(N2CCC(N(C)C)CC2)ccc1Nc1ncc(Cl)c(Nc2ccccc2P(C)(C)=O)n1` came in with a neurite formation score of 4.38.

`Nc1nc(N)c2nc(-c3cccc(O)c3)c(-c3cccc(O)c3)nc2n1` gave a neurite formation score of 3.38.

`Cn1c(=O)c(F)c(Nc2ccc(I)cc2F)c2c(=O)n(C[C@@H](O)CO)cnc21`: the neurite formation score is 4.42.

In turn, `N#CCNC(=O)c1ccc(-c2ccnc(Nc3ccc(N4CCOCC4)cc3)n2)cc1` came in with a neurite formation score of 4.92.

`C[C@@]1(C(=O)Nc2ccc(F)nc2)CCCN1c1nc(Nc2cc(C3CC3)n[nH]2)c2cccn2n1` returned a neurite formation score of 4.38.

`O=C1Nc2ccc(I)cc2/C1=C/c1cc(Br)c(O)c(Br)c1` gave a neurite formation score of 4.25.

In the case of `O=S(=O)(c1cccc2c(O)nccc12)N1CCCNCC1` [Hydroxyfasudil hydrochloride], the neurite formation score is 2.09.

Molecule `COc1cc2ncnc(Nc3ccc(O)c(Br)c3)c2cc1OC` came in with a neurite formation score of 5.09.

Take `FC(F)(F)c1ccc(CNc2ccc(Cc3c[nH]c4ncccc34)cn2)cc1`: the neurite formation score came to 5.08.

As for `C[C@]1(O)C[C@@H](c2nc(-c3ccc4ccc(-c5ccccc5)nc4c3)c3c(N)nccn32)C1` [Linsitinib], the neurite formation score is 4.54.

With `Oc1cccc(-c2nc(N3CCOCC3)c3oc4ncccc4c3n2)c1`, the neurite formation score was found to be 4.04.

For the molecule `Cc1cc(C)nc(NS(=O)(=O)c2ccc(NC(=S)NC(=O)COc3ccc(Br)cc3Cl)cc2)n1`, the neurite formation score came to 3.88.

In turn, `NC(=O)c1cnc(N[C@@H]2CCCC[C@@H]2N)nc1Nc1cccc(-n2nccn2)c1` gave a neurite formation score of 4.92.

`Cc1ccc(S(=O)(=O)/C=C/C#N)cc1` displayed a neurite formation score of 2.42.

As to `CSc1cccc(Nc2ncc3cc(-c4c(Cl)cccc4Cl)c(=O)n(C)c3n2)c1`, the neurite formation score was 3.92.

In the case of `Cc1ccc2c(Nc3ccc(Cl)cc3)nccc2c1Nc1ncccc1-c1ncnc2nc[nH]c12` [B-Raf inhibitor 1], the neurite formation score was 4.76.

In turn, `CCCCCCCCCCCCCCCc1cccc(O)c1C(=O)O` [Anacardic acid] came in with a neurite formation score of 4.92.

Take `O=C(Nc1cccc(Nc2ncc(Br)c(NCCc3cnc[nH]3)n2)c1)N1CCCC1`: the neurite formation score worked out at 4.71.

The molecule `CC(C)(C)c1nc2c3cc[nH]c(=O)c3c3cc(F)ccc3c2[nH]1` [Pyridone 6] showed a neurite formation score of 5.25.

`CCS(=O)(=O)N1CCN(c2ccc(Nc3ncc(C(N)=O)c(NC4CC4)n3)cc2)CC1` displayed a neurite formation score of 5.08.

Regarding `CN1CCN(c2ccc3nc(-c4c(N)c5c(F)cccc5[nH]c4=O)[nH]c3c2)CC1` [Dovitinib (TKI-258, CHIR-258)], the neurite formation score was determined as 4.08.

Turning to `Cc1cnc(Nc2ccc(F)cc2Cl)nc1-c1c[nH]c(C(=O)N[C@H](CO)c2cccc(Cl)c2)c1`, the neurite formation score worked out at 4.58.

On to `NC1(Cc2ccc(Cl)cc2)CCN(c2ncnc3[nH]ccc23)CC1`, for which the neurite formation score is 4.92.

`COc1cc(C(=O)NC2CCN(C)CC2)c(F)cc1Nc1ncc2c(n1)N(C1CCCC1)CC(F)(F)C(=O)N2C` gave a neurite formation score of 5.08.

These data come from the supplement of paper PMC8047044.
